This passage reports Potency results from PubChem BioAssay (NCATS).

Inconclusive results are not listed. Entries that show only a call come without a potency. The source made the active and inactive calls. Calls come from the whole dose curve; as a rule, active = well fitted inhibition curve with a large enough effect; inconclusive = small, poorly fitted or top-dose-only effect; inactive = flat fitted curve, though single readings scatter.
Potency is the fitted concentration of half-maximal effect.

The nature of the assay: qHTS to identify inhibitors of the type 1 interferon - major histocompatibility complex class I in skeletal muscle: primary screen against the NCATS LOPAC collection (AID 1347405).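 Note: lytic HiBiT luminescence reporting HLA-B protein level.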 The settings on record: iHSKM muscle cells, IFN-b-induced MHC-I HiBiT luminescence, 24 h; series mostly up to 45.9 µM. The text has this:
Assay Submitter (PI): Travis B. Kinder Ph.D. & James Inglese Ph.D.
Assay Development and Screening Technology Laboratory (ADST)
National Center for Advancing Translational Sciences (NCATS), Rockville, MD
National Institute of Health (NIH), Bethesda, Maryland
Idiopathic inflammatory myopathies, collectively referred to as myositis, are a group of rare autoimmune diseases characterized by skeletal muscle inflammation, weakness, and usually accompanied by systemic pathologies of the skin, lungs, or vasculature. Current immunosuppressive therapies and glucocorticoids are often not curative and are accompanied by harsh side effects, especially in children with juvenile myositis. We initiated a drug repurposing and development program to identify more targeted, less toxic therapeutics to treat myositis. Although its cause is not known, muscle from a subset of patients have an abundance of the inflammatory type 1 interferon (IFN) and a down-stream product major histocompatibility complex class I (MHC class I), which are both thought to contribute to damage and weakness. We conducted quantitative high throughput screening on 6,576 compounds (4,679 unique) through a series of cell-based assays to identify those that inhibit the IFN-stimulated expression of MHC class I in muscle precursor cells (myoblasts). The compound identification and evaluation strategy utilized a primary screen with reporter-tagged MHC class I in genome-engineered myoblasts, ATP content counter screen for viability, HLA-ABC immunofluorescence secondary screen, and HLA-B RT-qPCR tertiary screen.
The primary screen utilized CRISPR/Cas9 genome-engineering of immortalized human myoblasts, C25cl48, where a pro-luminescent reporter HiBit was fused to the C-terminus of endogenous MHC class I allele HLA-B*08:01 (HLA-B HiBit myoblasts). HiBit is an 11 amino acid fragment of NanoLuc luminescent reporter (Promega Corporation), and when complexed to the larger LgBit fragment, the reconstituted enzyme produces light in the presence of furimazine substrate (Schwinn et al., 2018). Briefly, HLA-B HiBit myoblasts were plated into 1536-well plates, treated with 4.0 ng/ml human IFN-beta and 1,280 compounds from the Library of Pharmacologically Active Compounds 1280 library (LOPAC1280, Sigma Aldrich) in a 7-point, 1:4.3 titration with a high final concentration of 46 uM. After 24 hrs of treatment, cells were assayed by Nano-Glo HiBiT Lytic Detection System (Promega) and luminescence measured by a ViewLux 1430 Ultra HTS (Perkin Elmer).
Schwinn MK, Machleidt T, Zimmerman K, Eggers CT, Dixon AS, Hurst R, Hall MP, Encell LP, Binkowski BF, Wood K V. 2018. CRISPR-Mediated Tagging of Endogenous Proteins with a Luminescent Peptide. ACS Chem Biol 13:467-474. doi:10.1021/acschembio.7b00549
PROTOCOL TABLE (as described by Inglese et al., 2007)
SEQUENCE No. (e.g., 1, 2, 3, etc.); […] (e.g., Cells, Incubation, Reagent, etc.); VALUE; DESCRIPTION
1a; Cells; 5 uL; Use a Multidrop Combi (Thermo Scientific) to seed 350 cells/well into nine Greiner 1536 well white/solid bottom, high base, TC plates in 5 ul/well of iHSKM growth medium (GM) without dexamethasone into columns 1+2. Add metal lids with gas-exchange holes
1b; Cells; 5 uL; Use a Multidrop Combi (Thermo Scientific) to seed 350 cells/well into nine Greiner 1536 well white/solid bottom, high base, TC plates in 5 ul/well of iHSKM GM without dexamethasone + 4 ng/ml IFN-b into columns 3 - 48. Add metal lids with gas-exchange holes
2; Incubate; 1 hr; Incubate at 37 C, 5% CO2, 95% RH
3; Compounds; 23 nl; Use Pin Tool (Wako) to transfer DMSO control, ruxolitinib IFN-b inhibitor control [High Concentration = 80 uM final, 16-pt, 1:2 in duplicate], and library compounds in DMSO
4; Incubate; 24 hrs; Incubate at 37 C, 5% CO2, 95% RH
5; Dispense; 2.5 ul; Use BioRAPTR FRD (Beckman Coulter) to add HiBit lytic reagent
6; Incubate; 10 min; Incubate in the dark at ambient temperature for lysis
[…]
For orientation: qHTS replaces the single test concentration by a dilution series.
For `CC[C@H]1OC(=O)[C@H](C)[C@@H](O[C@H]2C[C@@](C)(OC)[C@@H](O)[C@H](C)O2)[C@H](C)[C@@H](O[C@@H]2O[C@H](C)C[C@H](NC)[C@H]2O)[C@](C)(O)C[C@@H](C)CN(C)[C@H](C)[C@@H](O)[C@]1(C)O`, the Potency entry was “inactive”.

Turning to `NCCCCC(=O)O`, the Potency entry is “inactive”. As for `Oc1cc(O)cc(/C=C/c2ccc(O)c(O)c2)c1`, the entry is “inactive”. As for `CCNc1nc2c(ncn2[C@H]2C[C@H](O)[C@@H](CO)O2)c(=O)[nH]1`, the entry is “inactive”. The result for `NC(=O)C1=CN(C2OC(COP(=O)(O)OP(=O)(O)OC[C@H]3O[C@@H](n4cnc5c(N)ncnc54)[C@H](OP(=O)(O)O)[C@@H]3O)C(O)C2O)C=CC1` (stereo not given in full) reads “inactive”; that for `Cc1cc(NC2CCCCC2)nc(-n2nc(C)cc2C)n1`, “inactive”. Consider `CSc1ccccc1N1CCN(CCCCCC(=O)NC2CCCc3ccccc32)CC1` (stereo not given), for which the Potency entry is “inactive”. As for `CC(C)NC[C@H](O)COc1cccc2[nH]ccc12`, the Potency entry was “inactive”. Regarding `O=C(O)CC1CCCc2ccccc2C1O` (stereo not given), the Potency entry is “inactive”. The result for `NS(=O)(=O)c1ccc(-n2nc(C(F)(F)F)cc2-c2ccc(Cl)cc2)cc1` reads “inactive”; that for `C[N+]1(C)CCC(OC(=O)C(c2ccccc2)c2ccccc2)CC1`, “inactive”. As for `S=c1[nH]c(-c2ccccc2)cn1-c1ccccc1`, the entry is “inactive”; as for `COc1cccc(C(=O)NCCN2CCN(c3ccc(Cl)cc3)CC2)c1`, “inactive”; as for `NC(=O)C(=O)O`, “inactive”. As for `NC(CCCP(=O)(O)O)C(=O)O` (stereo not given), the entry is “inactive”. For `Fc1ccc(C(OCCCc2cnc[nH]2)c2ccc(F)cc2)cc1`, the Potency result was “inactive”. The result for `Oc1cc2c(cc1O)CN(C(=S)NCCc1ccc(Cl)cc1)CCC2` reads “inactive”; that for `NCCCCCCCCCCN`, “inactive”; that for `COc1ccc(C(=O)/C(Cc2cc(OC)c(OC)c(OC)c2)=C(\C(=O)O)c2ccc3c(c2)OCO3)cc1`, 14.1 µM (active).

For the molecule `O=C(O)CNC(=O)C(CS)Cc1ccccc1` (stereo not given), the Potency result is “inactive”. For the molecule `N[C@H](CCCP(=O)(O)O)C(=O)O`, the Potency result is “inactive”. The result for `Cc1cc(NC(=O)Nc2ccc3c(ccn3C)c2)sn1` reads “inactive”; that for `CCCCCCCCCCCCCCCCCCN(CCCCCCCCCCCCCCCCCC)CCCN(CCO)CCO`, “inactive”. The result for `O=C(CCc1ccncc1)NNC(=O)N1Cc2ccccc2Oc2ccc(Cl)cc21` reads “inactive”.

For the molecule `OC[C@H]1O[C@@H](n2cnc3c(NC4CCCC4)ncnc32)[C@H](O)[C@@H]1O`, the Potency entry is “inactive”. As for `C[N+](C)(C)CCOP(=O)(O)OP(=O)([O-])OC[C@H]1O[C@@H](n2ccc(N)nc2=O)[C@H](O)[C@@H]1O`, the entry is “inactive”; as for `O=C1/C(=C/c2ccsc2)CC/C1=C\c1cccs1`, “inactive”. As for `CN1CCc2ccccc2Cc2[nH]c3ccccc3c2CC1`, the entry is “inactive”. As for `CC(C)NC[C@@H](O)c1ccc(O)c(O)c1`, the entry is “inactive”. With `CCCCCCCC/C=C\CCCCCCCC(=O)NCCO`, the Potency entry is “inactive”. As for `CN[C@H](CC(C)C)C(=O)N[C@H]1C(=O)N[C@@H](CC(N)=O)C(=O)N[C@H]2C(=O)N[C@H]3C(=O)N[C@H](C(=O)N[C@H](C(=O)O)c4cc(O)cc(O)c4-c4cc3ccc4O)[C@H](O)c3ccc(c(Cl)c3)Oc3cc2cc(c3O[C@@H]2O[C@H](CO)[C@@H](O)[C@H](O)[C@H]2O[C@H]2C[C@](C)(N)[C@H](O)[C@H](C)O2)Oc2ccc(cc2Cl)[C@H]1O`, the Potency result is “inactive”. As for `Nc1ccn([C@H]2O[C@H](CO)[C@@H](O)C2(F)F)c(=O)n1`, the entry is “inactive”.

Take `CCCCCCCCCCCCCCCC(=O)OC(CC(=O)O)C[N+](C)(C)C` (stereo not given): the Potency result was “inactive”. As for `CC(C)(C)c1ccc(S(=O)(=O)/C=C/C#N)cc1`, the figure is 7.08 µM (active); as for `Brc1cc2c(cc1[C@H]1Nc3ccccc3[C@H]3C=CC[C@H]31)OCO2`, “inactive”. The result for `OCC1O[C@H](O)C(Cl)C(O)C1O` (stereo not given in full) reads “inactive”. For the molecule `CC1OC1P(=O)(O)O` (stereo not given), the Potency result is “inactive”. As for `O=C(Nc1ccc2[nH]ncc2c1)C1CCC1`, the entry is “inactive”. The result for `O=C(O)CCCC[C@@H]1CCSS1` reads “inactive”.

Consider `NC[C@H]1O[C@@H](n2cnc3c(N)ncnc32)[C@H](O)[C@@H]1O`, for which the Potency result was “inactive”.
